# High-throughput results deposited in PubChem by The Scripps Research Institute Molecular Screening Center.
# GPR151 activ – activators of human GPR151, primary screen, cell-based, PathHunter beta-arrestin, luminescence. AID 1508602, 2020. activation, % at 11.2 µM. actives 1% (n = 650,000). G-protein coupled receptor 151 (Homo sapiens), Q8TDV0. PathHunter beta-arrestin GPR151 cells; in the data active means activation above about 4.9%;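 further: 0% = median of compound wells and 100% = cells with positive control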
# Target sequence (Q8TDV0 whole entry, looked up): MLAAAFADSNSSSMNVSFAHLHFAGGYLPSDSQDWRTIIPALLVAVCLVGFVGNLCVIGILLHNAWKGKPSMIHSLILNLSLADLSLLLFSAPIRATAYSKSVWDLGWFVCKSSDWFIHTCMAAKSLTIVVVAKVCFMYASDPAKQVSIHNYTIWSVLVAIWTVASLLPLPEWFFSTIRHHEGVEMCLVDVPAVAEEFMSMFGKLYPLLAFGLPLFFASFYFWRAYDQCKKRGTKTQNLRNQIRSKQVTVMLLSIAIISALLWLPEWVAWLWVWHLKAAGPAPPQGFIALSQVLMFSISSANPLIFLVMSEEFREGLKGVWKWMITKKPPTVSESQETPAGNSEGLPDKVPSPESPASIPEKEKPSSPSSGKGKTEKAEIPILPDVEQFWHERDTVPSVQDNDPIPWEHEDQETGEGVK
# MITF primary – MITF inhibitors, primary screen, biochemical, AlphaScreen, human | Microphthalmia-associated transcription factor (Homo sapiens), O75030 | AlphaScreen MITF homodimerization, bead proximity signal | inhibition, % at 2.6 µM | actives 0.91% (n = 650,000); in the data active means inhibition above about 50%;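 further: 0% = vehicle wells with protein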
# TEAD-YAP inh – TEAD-YAP interaction inhibition, primary screen, TEAD-YAP interaction inhibitor project, luminescence, HEK-TIYL cells | actives 1.4% (n = 640,000) | inhibition, % at 9.12 µM | TEAD-Gal4/YAP UAS-luciferase luminescence; in the data active means inhibition above about 32%;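 further: 0% = median of test compound wells and 100% = reference inhibitor wells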
# FBW7 activator – FBW7 E3 ligase activators, primary screen, biochemical, AlphaScreen, human; F-box/WD repeat-containing protein 7 (Homo sapiens), Q969H0; AlphaScreen FBW7–phospho-cyclin E peptide binding, activator screen; normalized activity (activation), % at 26.1 µM; actives 0.13% (n = 650,000); in the data active means normalized activity above about 1.9%;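 further: purified mutant Fbw7 with reduced substrate affinity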
# GPR151 confirm – GPR151 activators, triplicate retest, confirmation, cell-based, PathHunter beta-arrestin, luminescence | shares compounds with GPR151 activ | GPR151 PathHunter beta-arrestin cells, 90 min; % of EA-reagent control over plate median | activation, % at 11.2 µM | 6,700 tested, under 10 active;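 active means mean percent activation across replicates above the confirmation screen cutoff of 4.91%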
# GPR119 counter – GPR119 activators in beta-arrestin cells, counter-screen for GPR151 activator project, cell-based, PathHunter beta-arrestin, luminescence, triplicate; shares compounds with GPR151 activ; 90 min; 0 = compound-well median, 100 = enzyme-acceptor control; activation, % at 11.2 µM; actives 0.3% (n = 6,700);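 active means mean percent activation in the counterscreen above 29.09%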;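 further: counterscreen on off-target GPR119 to flag nonselective hits from the GPR151 activator screen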
# * = called active by the depositor; x = no result given. Shown are actives, neighbours in structure and some others; about 3.4% of the full set was active somewhere.
SMILES,GPR151 activ,MITF primary,TEAD-YAP inh,FBW7 activator,GPR151 confirm,GPR119 counter
Cc1ccc(NC(=O)c2cccc3ccccc23)cc1[N+](=O)[O-],2.5,9.5,-20.2,0.9,x,x
CC(C)NC(=O)CCc1nnc2n(Cc3ccc(F)cc3)c(=O)c3ccccc3n12,8.0*,14.1,4.9,0.7,0.7,12.5
COCc1c(C(=O)N/N=C\c2ccccc2OC)nnn1-c1nonc1N,5.1*,12.2,0.7,0.1,-0.6,-5.6
COc1cc(NC(=S)N2CCN(c3ccccn3)CC2)cc(OC)c1,11.0*,-1.6,-5.6,-0.4,-0.3,2.5
Nc1cccc(-c2ncc(C(=O)NCCc3ccc(O)cc3)s2)c1,5.5*,0.2,14.0,-0.1,0.3,-0.8
COc1ccccc1CNS(=O)(=O)c1ccc2c(c1)oc(=O)n2C,5.9*,18.0,1.9,0.1,-1.1,-9.1
CC(=O)Oc1ccc2c(c1)C1c3ccccc3C2C2C(=O)C=CC(=O)C12 (stereo unspecified),-0.2,10.7,0.7,-0.1,x,x
CCOCCCNC(=O)CC(c1ccccc1)c1ccccc1O (stereo unspecified),0.5,-21.0,9.9,-0.1,x,x
O=C(NCCCN1CCOCC1)c1cnn2c(C(F)(F)F)cc(-c3cccs3)nc12,0.7,3.8,3.8,-0.1,x,x
CC(=O)Nc1sc(Cc2ccc3c(c2)OCO3)c(C)c1C(N)=O,-0.9,1.8,-1.9,0.0,x,x
COc1ccc2cc(C(=O)Nc3ccccc3C)c(=N)oc2c1,5.0*,11.2,-40.1,0.1,0.1,-7.2
CCOC(=O)c1ccc2c(c1)sc(=NC(=O)C(C)(C)C)n2C,6.5*,-16.2,61.1*,0.0,0.0,0.2
COc1ccc(C(=O)NC(=S)NCc2ccccc2)cc1,10.6*,16.8,-2.0,-0.1,0.1,-2.3
O=C(CSc1nnc(NC(=O)CCCl)s1)Nc1ccccc1,-0.2,0.7,-14.1,-0.1,x,x
COC(=O)C(NC(=O)c1ccc(Cl)cc1)(Nc1nc(C2CC2)cs1)C(F)(F)F (stereo unspecified),5.2*,13.9,-3.8,0.7,0.0,-5.8
CC(C)CCN1CCNC(=O)C1CC(=O)NCC1(c2ccccc2)CCOCC1 (stereo unspecified),6.1*,9.7,5.3,-0.1,1.4,4.8
COCCNC(=O)c1cccc(OC2CCN(Cc3cnc(SC)nc3)CC2)c1,7.9*,11.7,2.8,0.0,0.4,2.4
COc1cc2c(cc1OC)C(COc1ccc(F)cc1)N(C(=O)/C=C/c1cc(OC)c(OC)c(OC)c1)CC2 (stereo unspecified),6.3*,4.7,6.7,-0.1,1.1,10.3
COc1cccc(NC(=O)/C(C#N)=C2\SCC(=O)N2c2ccc(C)cc2)c1,0.7,5.1,0.9,0.0,x,x
COc1ccccc1Nc1ncnc2c1c(-c1ccccc1)cn2-c1ccccc1,6.8*,6.0,8.3,-0.1,0.7,10.9
CCOC(=O)N1CCN(C(=O)c2ccc(CN3CCC(Cc4ccccc4)CC3)cc2)CC1,4.9*,-7.6,4.0,-0.1,1.1,14.6
CC1CCCCN1C(=O)CCc1nc(-c2ccc(Cl)cc2)no1 (stereo unspecified),6.7*,-1.4,-15.8,-0.1,-0.3,-13.9
CCOc1ccccc1NS(=O)(=O)c1ccc(OC)c(C)c1,-0.8,16.6,4.2,1.2,x,x
COc1cccc(NC(=O)c2ccc(-c3ccsc3)nc2N2CCOCC2)c1,9.3*,3.3,-10.4,-0.2,1.2,3.8
Cn1c(=O)oc2cc(S(=O)(=O)N3CCC(N4CCCCC4)CC3)ccc21,5.9*,16.2,-4.2,0.1,-1.0,-8.6
SMILES,GPR151 activ,MITF primary,TEAD-YAP inh,FBW7 activator,GPR151 confirm,GPR119 counter
CCCC/C=C/c1cn2c(NC(=O)Cc3cccc(OC)c3)cnc2cn1,0.8,-7.4,-1.9,0.0,x,x
Cn1ccc2cc(-c3cc(NCCCN4CCCC4=O)ncn3)ccc21,11.4*,-17.0,0.9,-0.2,0.1,1.0
CCc1cccc2ccc(S(N)(=O)=O)c(CC)c12,-0.7,-9.9,-9.7,-0.2,x,x
O=C(Cn1cc([N+](=O)[O-])cn1)n1cccn1,5.5*,-5.6,-4.1,0.0,-1.4,-11.3
O=C(NCC1CCCO1)C(=O)NCC(c1cccs1)S(=O)(=O)c1ccc(F)cc1 (stereo unspecified),-0.7,8.5,2.6,0.2,x,x
CC1=C(C(=O)Nc2ccccc2)C(c2cccs2)C(C#N)=C(SCC(=O)Nc2ccc(C)cc2C)N1 (stereo unspecified),0.0,-4.8,-17.5,0.2,x,x
O=C(CCNS(=O)(=O)c1ccc2[nH]c(=O)ccc2c1)NCc1ccccc1,8.2*,3.6,-6.5,-0.1,0.2,3.1
CN(CC(=O)NN)S(=O)(=O)c1ccc(Cl)cc1,6.3*,5.4,-9.5,0.2,0.7,10.5
O=S(=O)(c1ccccc1)N1CCC(N2CCCCCC2)CC1,2.2,28.3,1.2,-0.2,x,x
C=CCOc1ccc(/C=N/NC(=O)CSc2nc(C)cc(C)n2)cc1OCC,11.5*,11.6,4.1,0.5,0.7,4.2
CCc1c(C)sc(NC(=S)Nc2cnccn2)c1C(=O)OC,5.9*,4.0,-8.6,-0.1,-1.0,-13.6
Cc1cc(C)c2c(N)c(-c3nc4ccccc4[nH]3)sc2n1,-4.3,-4.1,-42.0,-0.1,x,x
Cc1ccc2nc(N3CCC(NCC(C)C)CC3)nc(C)c2c1,7.9*,-8.6,-0.4,-0.1,0.3,-3.6
Cc1ccc2nc(-c3cccc(NC(=S)NC(=O)c4ccco4)c3)oc2c1,-1.8,-5.7,-53.7,0.1,x,x
Cc1ccc(-n2cc3c(c(C#N)c2=N)CC(C)(C)CC3=O)cc1C,3.7,13.7,-9.0,0.2,x,x
CCOC(=O)c1cnc2c(OC)cccc2c1NCCCOC,0.7,8.1,18.6,0.0,x,x
CC(C)N(CCNC(=O)c1cnc(Nc2ccncn2)s1)C(C)C,0.5,2.8,-6.5,0.1,x,x
COc1cc(C=O)ccc1OCC(=O)Nc1ccccc1C(=O)c1ccccc1,5.8*,15.5,-1.4,-0.1,0.5,1.0
Cc1ccsc1CN1CCC2(CC1)CC2C(=O)N(C)Cc1cscn1 (stereo unspecified),5.2*,-1.3,1.0,0.5,0.4,-1.0
COc1ccc(CN(CC2CCCO2)C(=O)c2cc3ccccc3oc2=O)cc1OC (stereo unspecified),1.0,3.6,8.6,-0.1,x,x
